From PubChem BioAssay
Giardia FBPA inh = Giardia lamblia aldolase inhibition. purified Giardia FBPA. Potency, µM (series often up to 59.6 µM), for inactives: top-dose activity, negative = inhibition, usual class: inhibitors. hit rate 0.71% among 290,000. AID 2451; also: potency is read from the fitted curve at half-maximal effect; % is scaled to controls: 0 for no effect and ±100 for the full control effect; nearly all actives have a fitted effect of over 55% in size
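Giardia FBPA (40 nM reagent) was preincubated 10 min at RT with compound (up to 57.5 uM final), then substrate plus GAPDH/TPI/NAD/arsenate coupling system with diaphorase/resazurin was added; resorufin fluorescence (525/598 nm) was read after 20 min.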
Shiga toxin inh = Shiga toxin inhibition | Vero cells, Shiga toxin protein synthesis inhibition reporter | AID 2315 | inhibition, % at 38.7 µM | hit rate 9.2% among 290,000; in the data active = inhibition mostly above about 28%, no sharp cut-off; inactive = mostly below about 43%; also: 0% is about no effect
LmPK inh = inhibitors of Leishmania mexicana pyruvate kinase | Q27686 | purified LmPK, Kinase-Glo ATP luminescence, 1 h | Potency, µM (titrated, usually from 57.5 µM), for the others: at the highest dose activity change, negative = inhibition, hits mostly inhibitors | hit rate 0.37% among 290,000 | AID 1721; also: potency is read from the fitted curve at half-maximal effect; % is scaled to controls: 0 for no effect and ±100 for the full control effect
Target sequence (Q27686 whole entry, looked up): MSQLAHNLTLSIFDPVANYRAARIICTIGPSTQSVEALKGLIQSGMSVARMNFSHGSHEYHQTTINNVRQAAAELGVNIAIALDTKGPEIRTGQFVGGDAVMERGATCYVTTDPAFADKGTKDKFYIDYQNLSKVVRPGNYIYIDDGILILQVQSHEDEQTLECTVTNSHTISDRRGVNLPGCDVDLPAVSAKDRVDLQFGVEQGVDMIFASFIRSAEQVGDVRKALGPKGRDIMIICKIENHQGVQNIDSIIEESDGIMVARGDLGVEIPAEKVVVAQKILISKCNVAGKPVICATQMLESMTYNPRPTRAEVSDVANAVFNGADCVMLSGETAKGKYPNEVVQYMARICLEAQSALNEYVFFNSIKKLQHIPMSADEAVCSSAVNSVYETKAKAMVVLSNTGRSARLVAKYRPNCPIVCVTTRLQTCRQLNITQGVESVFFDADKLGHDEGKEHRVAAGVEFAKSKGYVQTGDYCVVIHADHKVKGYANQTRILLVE
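qHTS format; LmPK 0.1 nM; substrates PEP 0.5 mM and ADP 0.1 mM. One-hour room-temperature incubation, then coupled luciferase luminescence; 0.5 nM enzyme wells mark activation.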
Sm TGR inh = S. mansoni TGR enzyme inhibition; Potency, µM (series often up to 114 µM), for inactives: top-dose activity change, negative = inhibition, usual class: inhibitors; hit rate 3% among 360,000; purified TGR, DTNB reduction, TNB absorbance 405 nm; also: potency is read from the fitted curve at half-maximal effect; % is scaled to controls: 0 for no effect and ±100 for the full control effect; nearly all actives have a fitted effect of over 60% in size
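Kinetic colorimetric format: TGR-catalysed, NADPH-driven DTNB reduction monitored via TNB absorbance. Enzyme dispensed at 20 nM; compound exposure 15 min at room temperature before reaction start.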
Cycloheximide cs = counter-screen hit for Shiga toxin inhibitors, cycloheximide. hit rate 12% among 300,000. cell reporter, cycloheximide protein synthesis inhibition counterscreen. max response, %. AID 2314; in the data active = max response mostly above about 13%, no sharp cut-off; inactive = mostly below about 14%; also: read at 38.3 µM for the half of the compounds with a filed dose; 0% is about no effect
Tb PYK inh = T. brucei pyruvate kinase inhibition; TbPYK enzyme, Kinase-Glo Plus ATP luminescence, 45 min; Potency, µM (titrated, usually from 76.8 µM), without a hit: at the highest dose activity, negative = inhibition, hits mostly inhibitors; Q57TT1; hit rate 0.12% among 410,000; also: potency is read from the fitted curve at half-maximal effect; % is scaled to controls: 0 for no effect and ±100 for the full control effect; nearly all actives have a fitted effect of over 50% in size
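Luminescent Kinase-Glo Plus end-point after 45 min room-temperature reaction of T. brucei pyruvate kinase started with 130 uM ADP (final). Buffer TEA 50 mM pH 7.2 with KCl, MgCl2, BSA, Tween-20; titration-based qHTS with fitted concentration-effect curves.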
* = called active by the depositor. The sample as a whole holds a higher share of hits than the screen did. Unless noted, calls follow the shape of the dose curve; as a rule, active = well fitted curve in the direction sought with a large enough effect; inconclusive = small, poorly fitted or top-dose-only effect, or another doubt; inactive = no such curve, though single readings can be large; an effect the other way counts as inactive or inconclusive.

For CC(=O)Nc1ccc(/C(C)=N/NC(=O)c2ccc(CN3CCOCC3)cc2)cc1 the results were Giardia FBPA inh 1%, Shiga toxin inh -6, LmPK inh 2%, Sm TGR inh 7%, Cycloheximide cs -1 and Tb PYK inh 2%.
For C=CCc1ccc2c(c1)OCO2 the results were Giardia FBPA inh 2%.
Screening CCC1(C)NC(C(=O)O)Cc2c1[nH]c1ccccc21 (stereo not given) returned Giardia FBPA inh -1%, Shiga toxin inh -3, LmPK inh -2%, Sm TGR inh 35µM*, Cycloheximide cs -1 and Tb PYK inh -8%.
`CCOC(=O)c1cnc(-n2nc(C)cc2C)nc1NC` gave Giardia FBPA inh inconclusive, Shiga toxin inh 29, LmPK inh 5%, Sm TGR inh -3%, Cycloheximide cs 32* and Tb PYK inh -5%.
`CCOC(=O)c1ccc(NC(=S)N2CCN(CCN=CC3=C(O)CC(C)(C)CC3=O)CC2)cc1` gave Giardia FBPA inh -8%, Shiga toxin inh -4, LmPK inh 4%, Sm TGR inh 1.1µM*, Cycloheximide cs -2 and Tb PYK inh -2%.
COc1cc(/C=N/OCC(=O)NC23CC4CC(CC(C4)C2)C3)ccc1OCc1ccccc1 was read as Giardia FBPA inh -3%, Shiga toxin inh 101*, LmPK inh 0%, Sm TGR inh 0%, Cycloheximide cs 36* and Tb PYK inh -4%.
`COc1cccc(CNc2ncnc3onc(-c4ccc(F)cc4)c23)c1` gave Sm TGR inh -1% and Tb PYK inh 1%.
CCC(=O)c1ccc(OC(=O)c2cnccn2)cc1 was read as Giardia FBPA inh 9%, Shiga toxin inh -8, LmPK inh 2%, Sm TGR inh inconclusive, Cycloheximide cs -1 and Tb PYK inh -8%.
CCOc1ccc(CC(=O)C2C(=O)CC(C)(C)CC2=O)cc1OCC was read as Giardia FBPA inh -2%, Shiga toxin inh -9, LmPK inh 4%, Sm TGR inh 13µM*, Cycloheximide cs -1 and Tb PYK inh -3%.
`Cc1ccc(S(=O)(=O)n2cnc3ccccc32)cc1[N+](=O)[O-]` gave Giardia FBPA inh -8%, Shiga toxin inh 21, LmPK inh -1%, Sm TGR inh 0%, Cycloheximide cs -2 and Tb PYK inh 1%.
Screening Cc1ccc(-c2nn(Cc3ccccc3)cc2/C=C/C(=O)O)cc1C returned Giardia FBPA inh 0%, Shiga toxin inh -5, LmPK inh -4%, Sm TGR inh 6%, Cycloheximide cs -4 and Tb PYK inh -1%.
`CCNN` gave Giardia FBPA inh inconclusive, Shiga toxin inh -13 and Cycloheximide cs -7.
Screening CN(C)c1nccc(N(Cc2ccccc2)Cc2ccccc2)c1C#N returned Giardia FBPA inh -15%, Shiga toxin inh 94*, LmPK inh 5%, Sm TGR inh -25%, Cycloheximide cs 36* and Tb PYK inh 2%.
Screening Cc1ccc2nc(-c3ccsc3)c(NC3CCCC3)n2c1 returned Giardia FBPA inh -4%, Shiga toxin inh 51*, LmPK inh 0%, Sm TGR inh 7%, Cycloheximide cs 29 and Tb PYK inh -1%.
`CCOc1cc(/C=N\Nc2ncc(F)c(N3CCOCC3)n2)ccc1Oc1nc(Cl)ncc1F` gave Giardia FBPA inh -1%, Shiga toxin inh 100*, LmPK inh 6%, Sm TGR inh 6%, Cycloheximide cs 42* and Tb PYK inh -10%.
CCN(CC)S(=O)(=O)c1ccc(-c2csc(=Nc3cccc(C(F)(F)F)c3)n2Cc2ccc3c(c2)OCO3)cc1 was read as Sm TGR inh 7% and Tb PYK inh 1%.
Cc1noc(NS(=O)(=O)c2ccc(N/C=C\C(=O)c3ccc(Br)cc3)cc2)c1C was read as Giardia FBPA inh 12%, Shiga toxin inh 58*, LmPK inh 11%, Sm TGR inh -12%, Cycloheximide cs 19* and Tb PYK inh 3%.
